Reference: PubChem BioAssay (Tox21)
Values joined by “and” are separate entries in the source; they are usually repeats but may differ in a detail not shown here. Identical values can stand only once. Records with an inconclusive call do not appear. Entries that show only a call come without a potency. Active and inactive are the calls of the source. Calls come from the whole dose curve; as a rule, active = well fitted cell-killing curve with a large enough effect in the repeat runs; inconclusive = weak or mixed curves, or effect the other way; inactive = no such curve, though single readings can be large or run the other way.

Assay: qHTS assay to identify small molecule antagonists of the glucocorticoid receptor (GR) signaling pathway - cell viability counter screen (AID 720693); note: nearly all actives have a fitted effect of over 55% in size
Details: GR-bla HeLa viability, CellTiter-Glo luminescence, 18 h, with 5 nM dexamethasone present; series mostly up to 58.5 µM
From the text: National Center for Advancing Translational Sciences [NCATS]
NIH Chemical Genomics Center [NCGC]
U.S. Environmental Protection Agency [EPA]
National Institutes of Environmental Health Sciences [NIEHS]
National Toxicology Program [NTP]
U.S. Food and Drug Administration [FDA]
The Glucocorticoid receptor (GR) is one of the members of the nuclear receptor family of ligand-dependent transcription factors. GR plays a critical role in carbohydrate, protein and lipid metabolisms and programmed cell death. CellSensor GR-bla HeLa cell line (Invitrogen) contains a beta-lactamase reporter gene under the control of the glucocorticoid response element stably integrated into HeLa cells, a cervical cancer cell line that expresses glucocorticoid receptor. The activation of the reporter gene under culture conditions can be detected by fluorescence intensity. This cell line has been used to screen the Tox21 10K compound library and to identify the compounds that inhibit the GR signaling. The cytotoxicity of the Tox21 compound library against the GR-bla HeLa cell line was tested in parallel by measuring the cell viability using CellTiter-Glo assay in the same wells.
Tox21 Assay Protocol Summary:
The GR-bla HeLa cells were dispensed at 1500 cells/5 ul/well in 1536-well black wall/clear bottom plates using a Multidrop Combi (ThermoFisher Scientific, Waltham, MA) dispenser. After the assay plates were incubated at a 37 C/5% CO2 incubator for 4 hours, 23 nL of compounds dissolved in DMSO, positive controls or DMSO only was transferred to the assay plate by a pintool station (Kalypsys, San Diego, CA), followed by addition of 1 uL of dexamethasone (5 nM, final concentration in the well). The plates were incubated at 37 C for 18 hours. After 1 uL of LiveBLAzerTM B/G FRET substrate was added using a Flying Reagent Dispenser (Aurora Discovery, San Diego, CA), the plates were incubated at room temperature (RT) for 2 hours, and fluorescence intensity was measured by an Envision plate reader (PerkinElmer, Shelton, CT). After measurement of bla assay, 3 ul CellTiter-Glo (Promega, Madison, WI) was added to measure the cytotoxicity and the plates were then incubated at RT for 30 min. The luminescence was measured using a ViewLux (Perkin Elmer) plate reader.
Potency is the fitted concentration of half-maximal effect.

Structure (SMILES)	Potency
NCc1cccnc1	inactive
CCCCCc1cc(O)cc(O)c1	inactive
O=P(Oc1ccccc1)(Oc1ccccc1)Oc1ccccc1	inactive
O=C(CCl)c1ccccc1	inactive
c1ccc(N=Nc2ccccc2)cc1	inactive
Cc1cc(C)cc(C)c1	inactive
CCN(CC)C(=O)/C(Cl)=C(\C)OP(=O)(OC)OC	inactive
C=CC(=O)OCCO	inactive
CCOC(=S)S	inactive
CC(C)(c1cc(Cl)c(O)c(Cl)c1)c1cc(Cl)c(O)c(Cl)c1	inactive
Cc1cc(Cl)ccc1OCCCC(=O)O	inactive
COP(=S)(OC)Oc1cc(Cl)c(Cl)cc1Cl	inactive
CCc1cccc(CC)c1N(COC)C(=O)CCl	inactive
CCCCCCCCOC(=O)c1ccccc1C(=O)OCCCCCCCC	inactive
C=C(C)C(=O)OCC1CO1 (stereo not given)	inactive
CCC(C)c1cc([N+](=O)[O-])cc([N+](=O)[O-])c1O (stereo not given)	inactive
Clc1nc(Cl)nc(Cl)n1	inactive
N#CC(Br)Br	inactive
Brc1ccc(Oc2cc(Br)c(Br)cc2Br)c(Br)c1	inactive
NC(=S)Nc1ccccc1	inactive

Structure (SMILES)	Potency
Cc1ccccc1[N+](=O)[O-]	inactive
CCC(C)(C)c1ccc(O)cc1	inactive
CCC(=O)O[C@H]1CC[C@H]2[C@@H]3CCC4=CC(=O)CC[C@]4(C)[C@H]3CC[C@]12C	inactive
CCCCN(CCCC)N=O	inactive
Nc1ccc(Cl)c(Cl)c1	inactive
S=C1NCCN1	inactive
CCOc1cc(Oc2ccc(C(F)(F)F)cc2Cl)ccc1[N+](=O)[O-]	inactive
CC(O)CCO (stereo not given)	inactive
COP(=S)(OC)Oc1ccc([N+](=O)[O-])cc1	inactive
CCCCCCOC(=O)c1ccccc1C(=O)OCCCCCC	inactive
NNC(N)=S	inactive
Cc1ccc(N)c(N)c1	inactive
O=C(Nc1ccc(Br)cc1)c1cc(Br)cc(Br)c1O	3.45 µM (active) and 2.19 µM (active)
Cc1cccc(N)c1N	inactive
CC(C)c1ccc(CO)cc1	inactive
O=[N+]([O-])c1cccc2ccccc12	inactive
Nc1cccnc1	inactive
O=C(O)C(F)(F)C(F)(F)C(F)(F)C(F)(F)C(F)(F)C(F)(F)C(F)(F)F	inactive
CCOC(=O)C(C)OC(=O)c1cc(Oc2ccc(C(F)(F)F)cc2Cl)ccc1[N+](=O)[O-] (stereo not given)	inactive
CC(C)(C)c1ccccc1O	inactive
